Measured values: PMC5540273 (PLoS ONE, 2017)

How the values were obtained:
Details in all cases: concentration: 1 μM,replicates: in singlicate; n = 1
DYRK1B = tested on: DYRK1B
DYRK2 = tested on: DYRK2
EGFR = tested on: EGFR
EIF2AK1 = tested on: EIF2AK1
EPHA1 = tested on: EPHA1
EPHA2 = tested on: EPHA2
EPHA3 = tested on: EPHA3
EPHA4 = tested on: EPHA4
EPHA5 = tested on: EPHA5
EPHA6 = tested on: EPHA6
EPHA7 = tested on: EPHA7
EPHA8 = tested on: EPHA8
EPHB1 = tested on: EPHB1
EPHB2 = tested on: EPHB2
EPHB3 = tested on: EPHB3
EPHB4 = tested on: EPHB4
EPHB6 = tested on: EPHB6
ERBB2 = tested on: ERBB2
ERBB3 = tested on: ERBB3
ERBB4 = tested on: ERBB4
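Note: KINOMEscan kinase panel screen.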

SMILES	%Inh (DYRK1B)	%Inh (DYRK2)	%Inh (EGFR)	%Inh (EIF2AK1)	%Inh (EPHA1)	%Inh (EPHA2)	%Inh (EPHA3)	%Inh (EPHA4)	%Inh (EPHA5)	%Inh (EPHA6)	%Inh (EPHA7)	%Inh (EPHA8)	%Inh (EPHB1)	%Inh (EPHB2)	%Inh (EPHB3)	%Inh (EPHB4)	%Inh (EPHB6)	%Inh (ERBB2)	%Inh (ERBB3)	%Inh (ERBB4)
O=c1[nH]cc(-c2ccc(O)cc2)c2sc(-c3ccncc3)cc12 [GSK1033723]	84%	87%	32%	12%	8%	10%	0%	10%	0%	6%	0%	2%	0%	26%	15%	13%	0%	28%	0%	2%
COC(=O)c1cccc(NC(=O)NC2CCN(c3ccnc(Nc4cc(OC)c(OC)c(OC)c4)n3)C2)c1 (centres unmarked) [GSK1379767]	15%	2%	33%	0%	0%	16%	15%	6%	0%	0%	4%	7%	10%	0%	8%	20%	86%	51%	31%	0%
Nc1nccc(-c2ccc3c(N)n[nH]c3c2)n1 [GSK1034945]	75%	93.1%	24%	4%	11%	0%	0%	0%	0%	0%	6%	13%	30%	19%	16%	6%	2%	6%	0%	25%
C[C@@H](Oc1cc(-n2cnc3cc(-c4ccncc4)ccc32)sc1C(N)=O)c1ccccc1Cl [GSK479719]	18%	31%	28%	18%	0%	29%	100%	21%	0%	29%	8%	15%	9%	0%	18%	12%	0%	0%	0%	0%
CCN1CCN(CCCC(=O)Nc2n[nH]c3nc(-c4ccc(O)cc4)c(Br)cc23)CC1 [SB-731579]	77%	74%	0%	71%	0%	0%	6%	0%	0%	0%	0%	0%	0%	6%	0%	0%	0%	24%	66%	0%
CNC(=O)c1ccccc1Nc1nc(Nc2cccc(CS(C)(=O)=O)c2)ncc1C.O=CO [GSK1520489]	83%	97%	99%	0%	99.6%	99.1%	91.8%	88%	93%	90%	96.6%	96.2%	99.9%	88%	9%	91.6%	92.8%	92.1%	3%	98.2%
Cn1cc(-c2cccc3c(N)c(C(N)=O)nnc23)cn1	8%	70%	22%	18%	0%	0%	24%	0%	14%	17%	6%	13%	4%	12%	11%	5%	16%	14%	27%	0%
CC(=O)c1c(-c2ccncc2)[nH]c(-c2ccncc2)c1C [GW493036]	100%	92.3%	37%	17%	19%	6%	0%	0%	0%	0%	1%	6%	12%	0%	3%	18%	0%	0%	17%	34%
Cl.c1ccc(Oc2ccc(Nc3ccnc4cc(-c5ccc(CN6CCNCC6)o5)ccc34)cc2)nc1 [GW567142]	0%	33%	97.7%	0%	77%	0%	16%	0%	0%	0%	0%	10%	0%	0%	0%	4%	96.2%	92%	97%	42%
CN(c1cccc(CNc2nc(Nc3ccc4c(c3)CC(=O)N4)ncc2C(F)(F)F)c1)S(C)(=O)=O	57%	28%	3%	0%	3%	0%	22%	1%	0%	0%	33%	0%	20%	14%	1%	5%	56%	26%	0%	6%
